53 molecules from PubChem BioAssay AID588342 (National Center for Advancing Translational Sciences (NCATS), 2011) can be followed below.

The whole screen tested about 360,000 compounds, of which about 25,000 (6.9%) were called active. Inconclusive results (about 9%) are left out. The sample holds actives, similar compounds and a random draw of the others, so the mix is not that of the screen. Unmarked numbers belong to inactive results. The call rests on the fitted dose curve; in most records, active means well fitted inhibition curve with a large enough effect; inconclusive means small, poorly fitted or top-dose-only effect; inactive means flat fitted curve, though single readings scatter.

The target in the assay is Luciferin 4-monooxygenase (Photinus pyralis) (UniProt P08659). The assay is described as follows: qHTS profiling assay for firefly luciferase inhibitor/activator using purifed enzyme and Km concentrations of substrates (counterscreen for miR-21 project). Further: nearly all actives have a fitted effect of over 55% in size.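 On activity change, negative = inhibition: plate controls were vehicle for no effect and reference inhibitor for full effect.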 Particulars: purified FLuc, luminescence inhibition; series mostly up to 57.5 µM; activity change, negative = inhibition: at the top concentration. The text has this: MLPCN Grant: 1 R21 NS059478-01 (miR-21 grant) Assay Provider: NCGC NCGC Assay Overview: Firefly (Photinus pyralis) luciferase is one of the most commonly used transcriptional reporters for a number of reasons. It is considered one of the more dynamically responsive reporters -that is, responsive to changes in reporter transcription - as it requires no post-translational modifications and is enzymatically active directly after protein synthesis (Wood, 1998). Additionally, the half-life of the luciferase protein is short relative to other reporter-gene products (Wood, 1995). Whereas reporters with long half-lives potentially allow for increased signal due to accumulation of reporter-gene product, once accumulated in the cell, dynamic changes in reporter-gene expression may be difficult to detect(Fan and Wood, 2007; Almond et al., 2004). It has been shown that wild-type P. pyralis luciferase has a half-life of approximately […] hours in mammalian cells (Thompson et al., 1991). Firefly luciferase reporter-gene assays are also generally considered one of the most sensitive assay types (Wood, 1995; Wood, 1998). Although light produced in a bioluminescence reaction is of lower intensity than that produced during fluorescence emission, this is offset by little to no background light inherent to luminescent assays. Thus the luciferase reporter can be expressed at much lower levels than fluorescent proteins while still providing robust signal. # However, it was initially observed, in 1991, by Thompson et al., that compounds that resemble the substrates of firefly luciferase (FLuc) can act as competitive inhibitors of the enzyme, and that these compounds, upon interaction with luciferase in the cell, can actually stabilize the protein and increase its half-life. Accumulated intracellular FLuc protein can be measured as an increase in luminescence signal, upon addition of detection reagents (which contain high concentrations of FLuc substrates) commonly used in high-throughput screening. In cell-based reporter gene assays that use FLuc as the reporter gene to quantitate the potential influence of a given compound against the target biology, this apparent increase in luminescence can mistakenly be interpreted as identification of a compound that is active against the target of interest. This is the case for the miR-21 FLuc reporter gene assay used to identify inhibitors of the miR-21 pathway (PubChem AID 2289) - compounds of interest will inhibit miR-21 biogenesis/expression or activity, and are identified by causing an increase in luminescence, due to increased FLuc translation. However, FLuc inhibitory compounds that stabilize the FLuc protein will give an identical read-out, making it difficult to distinguish compounds that are active against the target from those active against FLuc. Previous profiling work to determine the prevalence of compounds that affect FLuc enzymatic activity (PubChem AID 411) identified that ~3% of the MLSMR library (then at ~72K) inhibited FLuc. […] Since the MLSMR had grown to ~350K compounds, and since it was expected that a significant percentage of compounds found active in the miR-21 FLuc assay would be FLuc inhibitors, the library was screened for activity against FLuc using a biochemical assay of purified FLuc and KM concentrations of FLuc substrates (D-luciferin and ATP).
Luciferin 4-monooxygenase (Photinus pyralis), sequence (P08659 whole entry, looked up): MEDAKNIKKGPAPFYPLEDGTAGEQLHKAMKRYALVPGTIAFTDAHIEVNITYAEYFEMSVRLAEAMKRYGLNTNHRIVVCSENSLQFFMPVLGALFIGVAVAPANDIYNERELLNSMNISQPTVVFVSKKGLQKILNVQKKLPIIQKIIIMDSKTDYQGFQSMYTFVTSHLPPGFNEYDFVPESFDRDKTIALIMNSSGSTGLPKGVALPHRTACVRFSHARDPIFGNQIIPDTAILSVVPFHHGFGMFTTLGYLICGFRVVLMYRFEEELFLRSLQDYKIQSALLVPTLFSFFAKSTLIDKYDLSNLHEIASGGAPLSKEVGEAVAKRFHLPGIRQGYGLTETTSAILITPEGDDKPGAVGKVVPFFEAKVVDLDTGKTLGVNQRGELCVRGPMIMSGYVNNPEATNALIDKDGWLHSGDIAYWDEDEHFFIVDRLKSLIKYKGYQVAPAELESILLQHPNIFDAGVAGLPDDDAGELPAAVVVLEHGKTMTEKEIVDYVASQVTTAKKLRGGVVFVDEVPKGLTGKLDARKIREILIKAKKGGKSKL
NCGC Assay Protocol Summary: Reagents: 50mM Tris acetate, pH 7.5; 10mM Mg acetate; 10uM D-luciferin (Sigma #L9504); 10uM ATP; 0.01% Tween-20; 0.05% BSA; 10nM P. pyralis luciferase (Sigma #L9506) Control compounds used were two known firefly luciferase inhibitors (compounds (2) and (5) in Auld et al., 2010), and DMSO. […]
A general note: Quantitative high-throughput screening tests each substance at several concentrations.
`Cn1c(=O)c(C(=O)O)nn(-c2ccccc2)c1=O`: the “activity change, negative = inhibition” value is -0.0194%.
Same read-out and setting: for `CCCC(=O)N(CCN1CCOCC1)c1nc2ccc(OCC)cc2s1` the value was -9.15%; for `Cc1cccc(NC(=O)Cn2c(C(F)(F)F)nc3ccccc32)c1C`, 3.57%.
In the case of `COc1cccc(C2C(C(=O)Nc3ccc(C)cc3C)=C(C)Nc3c(C(=O)Nc4ccccc4)cnn32)c1` (stereo not drawn), the “activity change, negative = inhibition” value is -5.82%.
On the same count and under the same terms, for `Cc1ccc(S(=O)(=O)c2nc(-c3ccco3)oc2SCC(=O)Nc2ccc(F)cc2)cc1` the value was -1.94%; for `C=Cc1ccc(Cn2c(C(=O)O)c(CNC3CCCC3)c3ccc(C)cc32)cc1`, -3.1%.
Consider `CC1CCN(C(=O)COC(=O)c2cc(=O)[nH]c3ccccc23)CC1`, for which the Potency was 10.7 µM (active).
Consider `O=C(CSc1oc(-c2ccco2)nc1S(=O)(=O)c1ccc(Cl)cc1)c1ccccc1`, for which the “activity change, negative = inhibition” value is 1.52%.
Turning to `Cc1ccsc1-c1cc(C(=O)O)c2c(ccc3ccccc32)n1`, the Potency was 5.36 µM (active).
For `COc1ccc(C2=NN(c3nc4ccccc4s3)C(=O)C2)cc1`, the Potency was 9.53 µM (active).
For `COC(=O)[C@]1(S(=O)(=O)c2ccccc2)C[C@@H]2ON=C(c3ccc(OC)cc3)[C@@H]2C1`, the “activity change, negative = inhibition” value is -11.7%.
In the case of `CCOC(=O)N1CCN(Cc2nc3cc(NC(=O)CC)ccc3n2CC)CC1`, the “activity change, negative = inhibition” value was 0.0734%.
With `CCn1c(COc2cccc(OC)c2)nnc1SCC(=O)N1CCOCC1`, the “activity change, negative = inhibition” value was 6.62%.
Turning to `O=C(Nc1ccc2c(c1)OCCO2)c1cnccn1`, the Potency was 12 µM (active).
`COC(=O)c1ccc(NC(=O)c2ccco2)cc1`: the Potency is 15.1 µM (active).
For the molecule `CCOc1ccc(C(=O)Nc2cc(OC)ccc2OC)cc1`, the Potency is 19 µM (active).
With `COc1ccccc1Nc1cc(C(=O)NCCCN(C)C2CCCCC2)c2ccccc2n1`, the “activity change, negative = inhibition” value is -13.2%.
Same read-out and setting: for `COc1ccc(-n2nnnc2CNC(=O)c2ccc3ccccc3c2)cc1` the value was 2.8%; for `CCOC(=O)c1ccc(NC(=O)CCn2cnnn2)cc1`, 2.52%.
On to `Fc1cc(F)c2nc(Nc3nc4c(F)cccc4s3)sc2c1`, for which the Potency is 4.78 µM (active).
Turning to `O=C(c1ccc(F)cc1)n1c(=S)nc2ccccn21`, the Potency was 0.269 µM (active).
As for `O=C(Nc1ccc(S(=O)(=O)Nc2nccs2)cc1)c1cccc(S(=O)(=O)N2CCOCC2)c1`, the “activity change, negative = inhibition” value is -17.3%.
Same read-out and setting: next, `O=C(CN1CCOCC1)Nc1c(Cl)cc(Cl)cc1Cl`: -0.972%; `Clc1ccccc1CSc1nncn2c1cc1occc12`: -11.8%.
For the molecule `COCc1nc2ccccc2n1Cc1ccccc1Br`, the “activity change, negative = inhibition” value was 1.51%.
`CCCNc1ncnc2c1c(-c1ccccc1)cn2-c1ccc(OCC)cc1`: the “activity change, negative = inhibition” value was -5.23%.
Still for that read-out and setting: for `O=C(O)COCC(=O)NCc1csc2ccc(Cl)cc12` the value was 1.62%; for `Cc1cc2c(c(=O)n1Cc1ccccc1)C1O[C@](CCCCN3C(=O)c4ccccc4C3=O)(Cc3ccccc31)O2`, 4.34% [at 11.5 µM]; for `c1ccc(-c2nnc(SCc3nc4ccccc4[nH]3)o2)cc1`, 1.85%.
Same read-out and setting: next, `Cc1[nH]n(-c2ccccc2)c(=O)c1N=Nc1ccccc1C(=O)N1CCCCC1`: -2.84%; `CCOc1ccc(NC(=O)CCC(=O)N/N=C/c2ccc([N+](=O)[O-])s2)cc1`: 5.81%.
`CC(C)c1ccc(/C=C/C(=O)NCCCN2CCOCC2)cc1`: the Potency was 21.3 µM (active).
With `CC(C)(C)OC(=O)N1CCC(c2c(C(=O)Nc3ccc4c(c3)OCO4)cnn2-c2ccccc2)CC1`, the “activity change, negative = inhibition” value was -10.2%.
For `CCC(=O)N1CCc2cc(Br)cc(S(=O)(=O)CCC(=O)N3CCN(c4ccc(F)cc4)CC3)c21`, the “activity change, negative = inhibition” value was 4.84%.
As to `CCc1ccc(S(=O)(=O)c2nnn3c2nc(N2CCN(CC)CC2)c2sccc23)cc1`, the “activity change, negative = inhibition” value was 1.88%.
Same read-out and setting: for `Cn1c(C(=O)Nc2cccc(C(F)(F)F)c2)cc2c(=O)n3ccccc3nc21` the value was -8.11%; for `O=C(O)CCCCCCCCc1cn(CN2C(=O)c3ccccc3C2=O)nn1`, -0.842%.
As for `O=C(Nc1ccccc1)N1CCN(C(=O)Nc2ccccc2)CC1`, the “activity change, negative = inhibition” value is 0.646%.
The same measure, in the same setting: next, `CCOC(=O)c1cc2c(=O)n3ccccc3nc2n(CCCOC)c1=NC(=O)C(C)(C)Oc1ccc(Cl)cc1`: 2.07%.
Turning to `Cc1ccc(NC(=O)C(C)Sc2nnc(C3CC3)n2C2CC2)cc1S(=O)(=O)N1CCOCC1` (stereo not drawn), the “activity change, negative = inhibition” value was 12.6%.
For `O=C(Cn1nnc(-c2ccccc2)n1)NC(=O)NC1CCCC1`, the “activity change, negative = inhibition” value is 3.07%.
`CC1=C(c2ccc(C)cc2)S(=O)(=O)NC1=NCCCN1CCN(c2cc(C)ccc2C)CC1`: the “activity change, negative = inhibition” value was -0.583%.
The same measure, in the same setting: for `CCOC(=O)/C(C#N)=C/c1ccc(OCC(=O)Nc2ccccc2)c(OC)c1` the value was -13.1%.
Turning to `Fc1ccc(COc2ccc(-c3nnco3)cc2)cc1`, the Potency was 13.5 µM (active).
`COC(=O)c1sccc1NC(=O)COc1ccc(Cl)cc1`: the “activity change, negative = inhibition” value was -15.4%.
Consider `Cc1ccc(C(=O)CCC(=O)N(C)CC(=O)Nc2c(Cl)cccc2Cl)cc1`, for which the “activity change, negative = inhibition” value is -16.9%.
As to `CCOC(=O)c1cccc(NC(=O)CCOc2ccccc2)c1`, the “activity change, negative = inhibition” value is -10.1%.
As for `COc1cc(/C=C(\C#N)c2nc3ccccc3[nH]2)ccc1O`, the Potency was 4.78 µM (active).
For the molecule `Cc1ccccc1C(=O)N1CCC(C(=O)Nc2ccc(S(=O)(=O)N(C)C(C)C)cc2)CC1`, the “activity change, negative = inhibition” value was -2.3%.
As for `Cc1cccc(NC(=O)CSCC(=O)Nc2nnc(C3CC3)s2)c1`, the “activity change, negative = inhibition” value was -3.15%.
The same measure, in the same setting: next, `COc1cc(OC)c(OC)cc1/C=C/c1nc2cc3ccccc3cc2c(=O)n1-c1ccc(F)c(Cl)c1`: -1.28%; `Cc1ccc(NC(=O)COC(=O)CN2CCCCCC2=O)c(C)c1`: 2.69%.
On to `C=CC[n+]1c(-c2ccc(C)cc2)csc1NNC(=O)Nc1ccccc1`, for which the Potency is 19 µM (active).
